Screens from PubChem BioAssay.
DT40 TDP1 no CPT: qHTS for Inhibitors of human tyrosyl-DNA phosphodiesterase 1 (TDP1): qHTS in cells in absence of CPT | DT40 Tdp1-/- hTDP1 cells, no CPT, ATP luminescence, 48 h | Potency, µM (titrated, usually from 46.2 µM), for the others: at the highest dose activity change, negative = growth inhibition, usual class: inhibitors | 15% of 420,000 active | AID 686978, 2013; note: potency is the fitted concentration of half-maximal effect; nearly all actives have a fitted effect of over 55% in size
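Chicken DT40 Tdp1-/- cells complemented with human TDP1, screened without camptothecin (DMSO vehicle only), 400 cells/well. Compounds pin-transferred, cells incubated at 37 °C for at least 48 hr. Growth read as ATP-dependent luminescence (CellTiter-Glo, 30 min at RT).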
Gal4-VP16 FLuc: VP16 counterscreen qHTS for inhibitors of ROR gamma transcriptional activity; Drosophila S2 Gal4-VP16 UAS-luciferase, luminescence, 20 h; 3.5% of 310,000 active; Potency, µM (titrated, usually from 53.6 µM), for the others: at the top dose activity, negative = inhibition, hits mostly inhibitors;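 note: Gal4-VP16 expression switched on by copper sulfate through the metallothionein promoter; potency is the fitted concentration of half-maximal effect; nearly all actives have a fitted effect of over 50% in size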
ELG1 DNA repair: qHTS screen for small molecules that inhibit ELG1-dependent DNA repair in human embryonic kidney (HEK293T) cells expressing luciferase-tagged ELG1; Potency, µM (top dose mostly 46.1 µM), without a hit: at the top dose activity change, negative = inhibition, most hits filed as inhibitors; 2.3% of 330,000 active; HEK293T ELG1-luciferase reporter, luminescence, 16 h; DNA damage induced by 5-fluorouridine; AID 504467, 2011; note: potency is the fitted concentration of half-maximal effect; nearly all actives have a fitted effect of over 55% in size
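Step one: seed 2,000 cells per well. Step two: pin-transfer compound or DMSO alongside 5-fluorouridine. Step three: incubate 16 hr, 37 °C, 5% CO2. Step four: add ONE-Glo, wait 30 min, read luminescence.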
TDP1 cell CPT: qHTS for Inhibitors of human tyrosyl-DNA phosphodiesterase 1 (TDP1): qHTS in cells in presence of CPT | 12% of 420,000 active | chicken DT40 Tdp1-/-;hTDP1 cells + 20 nM CPT, ATP luminescence, 48 h | Potency, µM (series often up to 46.2 µM), without a hit: at the highest dose activity change, negative = growth inhibition, actives largely listed as inhibitors; note: potency is the fitted concentration of half-maximal effect; nearly all actives have a fitted effect of over 55% in size
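Cell growth measured by CellTiter-Glo luminescence after a minimum 48 h, 37 C compound exposure with 20 nM CPT in Tdp1-knockout DT40 cells stably expressing hTDP1, seeded 400/well; qHTS titration format.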
RORgamma inh: qHTS for inhibitors of ROR gamma transcriptional activity; Nuclear receptor ROR-gamma (Mus musculus), P51450; Drosophila S2 Gal4-RORgamma UAS-luciferase reporter, 20 h; Potency, µM (highest dose often 53.6 µM), for the others: at the top dose activity change, negative = inhibition, hits mostly inhibitors; 5.4% of 310,000 active; AID 2551, 2010; note: potency is the fitted concentration of half-maximal effect; nearly all actives have a fitted effect of over 60% in size
Target sequence (P51450 whole entry, looked up, the tested form may be a part): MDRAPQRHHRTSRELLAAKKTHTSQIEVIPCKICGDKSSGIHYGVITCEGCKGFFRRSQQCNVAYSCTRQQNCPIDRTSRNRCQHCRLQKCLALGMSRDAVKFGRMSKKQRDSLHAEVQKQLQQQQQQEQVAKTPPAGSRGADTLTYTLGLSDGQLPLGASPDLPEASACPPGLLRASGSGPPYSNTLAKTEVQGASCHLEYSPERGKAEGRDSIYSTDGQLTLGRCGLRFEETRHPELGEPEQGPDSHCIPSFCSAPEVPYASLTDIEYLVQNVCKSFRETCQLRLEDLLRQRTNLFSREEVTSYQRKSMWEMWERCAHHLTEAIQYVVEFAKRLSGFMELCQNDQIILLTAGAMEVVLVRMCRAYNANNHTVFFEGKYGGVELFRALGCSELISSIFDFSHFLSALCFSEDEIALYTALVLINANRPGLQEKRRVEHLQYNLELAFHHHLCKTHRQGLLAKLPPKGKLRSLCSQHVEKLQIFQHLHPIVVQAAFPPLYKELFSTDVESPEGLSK
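Luminescence from a UAS-regulated Photinus luciferase reporter in stably transfected Drosophila Schneider cells is measured; decreased signal marks ROR gamma inhibition. Fusion expression is induced by 700 uM copper sulfate for 20 hr.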
IL1B secr inh: qHTS for Inhibitors of Inflammasome Signaling: IL-1-beta AlphaLISA Primary Screen; THP-1 LPS/ATP IL-1B secretion, AlphaLISA, 16 h; hits give low values; activity change, % at 57.5 µM; 4.7% of 360,000 active; in the data active = activity change below about -50%; inconclusive = mostly about -30% to -49%
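THP-1 cells pretreated 1 hr with compounds (up to 57.5 uM final), then stimulated with LPS (250 ng/mL final) plus ATP (1.25 mM final); secreted IL-1B measured by AlphaLISA after 16 hr, decreased signal indicating inhibition.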
Numbers without * were called inactive; i = inactive; ? = inconclusive; nt = not tested or not shown; [ ] = another dose, or the depositor's remark. Sampled rows, rich in hits. Any-hit rate of the full collection: about 21%. Unless noted, calls come from the whole dose curve; as a rule, active = well fitted curve in the direction sought with a large enough effect; inconclusive = small, poorly fitted or top-dose-only effect, or another doubt; inactive = no such curve, though single readings can be large; an effect the other way counts as inactive or inconclusive. % is set by controls: 0 for no effect and ±100 for the full control effect.

SMILES | DT40 TDP1 no CPT | Gal4-VP16 FLuc | ELG1 DNA repair | TDP1 cell CPT | RORgamma inh | IL1B secr inh
O=C(C1=C[C@H](C2CCCCC2)C[C@H](OCCCCO)O1)N1CCN(Cc2ccccc2)CC1 | ? | 4% | -6% | 21µM* | 39% | -9
O=C(c1cnn2c(C(F)(F)F)cc(-c3cccs3)nc12)N1CCN(Cc2ccccc2)CC1 | 15µM* | -5% | 6.5µM* | ? | ? | ?
O=C(NCCS(=O)(=O)NCc1ccccc1)c1ccc2c(c1)OCO2 | -6% | nt | 7% | 20% | nt | 12
Cc1ccccc1N=C/C=C1/C=C(c2ccccc2)OC(C)(C)O1 | ? | 1% | 13µM* | ? | ? | -11
CC1(C)Cc2c(C#N)c(NCCO)nc(-c3ccco3)c2CO1 | ? | 5% | ? | -22% | -6% | nt
O=C(COC(=O)/C=C/c1cccc(Br)c1)Nc1cccc(S(=O)(=O)NC2=NCCC2)c1 | 4.1µM* | nt | -14% | -14% | nt | -16
Cc1ccc(-n2ncc3c2CC(C)(C)CC3NC(=O)CCN2CCCCC2=O)cc1 (stereo not drawn) | -22% | 3% | -14% | -26% | 15% | 1
Cc1cc2c(cc1C)NC(CC(=O)Nc1cccc(C)c1C)C(=O)N2 (stereo not drawn) | 16µM* | nt | nt | 15µM* | nt | nt
NC(=O)NN=C1c2cc(S(=O)(=O)N3CCOCC3)ccc2-c2ccc(S(=O)(=O)N3CCOCC3)cc21 | 3% | nt | nt | ? | nt | nt
COc1cccc(OCCOc2ccc(/C=C3\C(=N)N4N=C(S(C)(=O)=O)SC4=NC3=O)cc2OC)c1 | -3% | -8% | 11% | -13% | 0% | 1
C=C1CCN([C@@H](Cc2ccccc2)C(=O)NCc2ccc(Cl)cc2)S(=O)(=O)c2ccccc21 | 21µM* | nt | nt | ? | nt | 0
OCCNc1ncnc2c1ncn2[C@H]1CN(Cc2ccc3c(c2)OCO3)C[C@@H](CO)O1 | 0% | nt | nt | -13% | nt | -3
CN1c2ccccc2C(O)=C(C(=S)Nc2ccc(Cl)cc2)S1(=O)=O | 21µM* | ? | -7% | 16µM* | ? | -13
COC1OC2COC(c3ccccc3)OC2C(O)C1NC(C)=O (stereo not drawn) | -9% | nt | nt | 9% | nt | 15
O=C(Cc1ccc2c(c1)OCO2)NN=Cc1ccc([N+](=O)[O-])o1 | 12µM* | nt | 16µM* | ? | nt | -61*
COc1cc(SC)ccc1C(=O)Nc1nc2ccccc2[nH]1 | 2.1µM* | 0.32µM* | ? | 3.7µM* | 0.1µM* | 47
CC1=C(C(=O)OC2CCCCCC2)C(c2ccc(Cl)cc2Cl)CC(=O)N1 (stereo not drawn) | 16µM* | nt | nt | 15µM* | nt | nt
O=C(CC1c2cc(F)ccc2C=C(c2ccsc2)N1c1ccc(C#CCCO)cc1)c1ccco1 (stereo not drawn) | 21µM* | nt | nt | ? | nt | -11
COc1ccc(-c2nc3cnc(Oc4ccccc4)nc3n(C3CC3)c2=O)cc1 | -4% | -4% | nt | 0% | 2% | nt
CCCC[C@@H]1CNC(=S)N1CCc1cccc2ccccc12 | 18µM* | 4.5µM* | -15% | ? | 1.6µM* | -21
COc1ccc(/C=C/C(=O)Nc2ccccc2F)cc1S(=O)(=O)N1CCOCC1 | -17% | nt | ? | ? | nt | -88*
CCCC(=O)Nc1cc(C(=O)N(C)CC(OC)OC)ccc1S(=O)(=O)c1ccc(C)cc1 | 3% | 2% | 1% | -6% | 6% | 0
O=C(C[C@H]1C/C=C\CCC(=O)OC[C@H]2CCCN2C1=O)NCCO | 14% | nt | 25% | 9% | nt | 16
O=C(COc1cccnc1[N+](=O)[O-])NCc1ccco1 | 10% | 17% | 5% | 3% | 18% | 3
CC(=O)c1ccc(C(=O)N2CCCC(CO)(Cc3ccccc3C)C2)s1 (stereo not drawn) | -24% | nt | -1% | ? | nt | 0
SMILES | DT40 TDP1 no CPT | Gal4-VP16 FLuc | ELG1 DNA repair | TDP1 cell CPT | RORgamma inh | IL1B secr inh
CC(=O)c1cccc(S(=O)(=O)Nc2cccc(S(=O)(=O)NC3=NCCC3)c2)c1 | -2% | -8% | 6% | -5% | 28% | -7
CCc1ccccc1NC(=O)CN1C(=O)COc2ccc(S(=O)(=O)N3CCCCCC3)cc21 | ? | nt | nt | -14% | nt | nt
O=C1COc2ccc(C(=O)CSc3nnc(Cc4cccs4)n3-c3ccccc3)cc2N1 | 9.2µM* | -29% | ? | ? | -16% | -21
COC(=O)[C@]12CCCCC=C1N(Cc1ccco1)C(=O)[C@H](CC(=O)NCc1ccc(OC)c(OC)c1)C2 | ? | nt | nt | ? | nt | 2
CCOC(=O)c1cnc(-c2ccccc2)nc1Oc1ccc(OC)cc1 | 17% | 4% | ? | -1% | -22% | 6
CC(=O)NCCNc1nc(NCc2ccccc2)nc2ccsc12 | ? | nt | nt | ? | nt | 89
O=C(NC(=S)Nc1ccc2c(c1)OCCO2)c1ccc(F)cc1Cl | -29% | ? | ? | -26% | 11µM* | ?
CC(=O)Nc1cc(-c2ccc(N3CCN(C)CC3)cc2)cn2c(-c3ccccc3)cnc12 | 16µM* | nt | nt | 21µM* | nt | nt
CCS(=O)(=O)c1nc(S(=O)(=O)c2ccc(C)cc2)c(N2CCOCC2)s1 | 22% | 3% | 9% | -8% | 5% | -29
CC(=O)N1c2ccc(S(=O)(=O)NCCC(=O)Nc3ccc(C)cn3)cc2CC1C (stereo not drawn) | -27% | 9% | -1% | -19% | 15% | 28
CC1(C)Cc2c(cnn2-c2cccc(F)c2)C(NC(=O)CCN2CCCC2=O)C1 (stereo not drawn) | -17% | -2% | 2% | -30% | 12% | i
